12-hLO inh: blocks human 12-lipoxygenase activity | P18054 | purified 12-hLO, xylenol orange hydroperoxide absorbance | Potency, µM (titrated, usually from 57.1 µM), inactives show at the top dose activity change, negative = inhibition, actives largely listed as inhibitors | actives 0.12% (n = 150,000) | AID 1452; also: potency is read from the fitted curve at half-maximal effect; nearly all actives have a fitted effect of over 55% in size
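Purified human 12hLO (150 nM final) was preincubated with compounds for 15 min at room temperature in 25 mM Hepes pH 7.0, 0.01% Triton X-100, then reacted with 40 uM arachidonic acid for 30 min. Hydroperoxide was detected with ferrous iron/xylenol orange.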
HPGD block: blocks human HPGD enzyme activity; P15428; purified HPGD, NADH fluorescence kinetic, PGE2 substrate; Potency, µM, for inactives: at the highest dose activity change, negative = inhibition, usual class: inhibitors; actives 4.3% (n = 150,000); AID 894; active = well fitted inhibition curve with a large enough effect, not every such curve was filed as active; inconclusive = small, poorly fitted or top-dose-only effect, or another doubt; inactive = no such curve, though single readings can be large or run the other way; also: potency is read from the fitted curve at half-maximal effect
Target sequence (P15428 whole entry, looked up): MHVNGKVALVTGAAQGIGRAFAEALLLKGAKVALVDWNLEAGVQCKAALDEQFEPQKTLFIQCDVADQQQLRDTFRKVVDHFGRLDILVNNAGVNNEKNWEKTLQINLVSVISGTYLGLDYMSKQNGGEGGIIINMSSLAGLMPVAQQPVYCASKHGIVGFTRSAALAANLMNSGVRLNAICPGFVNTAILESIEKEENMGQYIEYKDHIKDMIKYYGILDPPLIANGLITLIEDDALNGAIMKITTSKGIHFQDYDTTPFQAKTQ
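20 nM HPGD preincubated 15 min at room temperature with compound in 50 mM Tris-HCl pH 8, 0.01% Tween 20. Started with 1 mM NAD+ and 30 uM prostaglandin E2; NADH fluorescence (360/450 nm) read 5 times over 30-s intervals, last minus first.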
IMPase Li cell: cell-permeable IMPase inhibitors with lithium potentiation. CHO-M1 cells, IP1 TR-FRET (IP-One), carbachol + lithium. Potency, µM (top dose mostly 59.4 µM), without a hit: top-dose activity, negative = IMPase inhibition, most hits filed as inhibitors. actives 0.35% (n = 210,000). AID 1457;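 also: IP1 builds up when IMPase is blocked and the TR-FRET signal falls; potency is read from the fitted curve at half-maximal effect; plate controls were basal vehicle for no effect and high inhibitor control for full effect; nearly all actives have a fitted effect of over 50% in size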
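Lithium-sensitised IP1 accumulation assay; M1-expressing CHO cells treated 30 min at 37C with compound. Competitive antibody detection by time-resolved FRET followed a 10 min room-temperature lysis step.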
PNC inhibitor: perinucleolar compartment assembly inhibition; PC3M PTB-GFP, PNC prevalence imaging, 16 h; hits give low values; actives 3.1% (n = 140,000); activity change (PNC), negative = inhibition, % at 10 µM;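 active = readout at or below -70, meaning at least 70% loss of cells showing the perinucleolar compartment, a nuclear body marking cancer cells; inconclusive = readout between -30 and a set limit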;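 also: plate controls were DMSO wells for no effect and camptothecin positive control wells for full effect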
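Read-out is percentage of cells bearing a perinucleolar compartment, from automated 20x imaging of fixed, Hoechst-stained PC3M PTB-GFP cells. Cells were seeded 4 h, then exposed 16 h to compound (23 nl of library stock) in duplicate plates.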
IMPase cell inh: cell-permeable inhibitors of inositol monophosphatase (IMPase). 120,000 tested, under 10 active. AID 901. inhibition (IP1 accumulation), % at 46.1 µM. CHO-M1 cells, IP1 accumulation, HTRF TR-FRET ratio. P97697; active = well fitted curve in the direction sought with a large enough effect in the signal ratio, not every such curve was filed as active; inconclusive = small, poorly fitted or top-dose-only effect, or a change in a side signal; inactive = no such curve, though single readings can be large or run the other way; the % refers to the signal ratio;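 also: cells stimulated with carbachol in lithium chloride buffer; plate controls were DMSO basal wells for no effect and reference inhibitor wells for full effect; higher means more IMPase inhibition seen as more IP1 and lower FRET ratio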
Target sequence (P97697 whole entry, looked up): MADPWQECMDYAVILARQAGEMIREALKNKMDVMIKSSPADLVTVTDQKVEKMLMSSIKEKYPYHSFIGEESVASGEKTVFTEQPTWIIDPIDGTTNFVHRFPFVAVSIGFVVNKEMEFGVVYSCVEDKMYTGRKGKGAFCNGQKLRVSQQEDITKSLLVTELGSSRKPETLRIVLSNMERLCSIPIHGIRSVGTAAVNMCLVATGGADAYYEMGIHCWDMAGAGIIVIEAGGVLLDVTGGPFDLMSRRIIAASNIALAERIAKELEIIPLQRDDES
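Carbachol-driven Gq signalling in CHO-M1 cells (2000/well) generates IP1. Compounds that block IMPase raise IP1 and so reduce the FRET signal from Eu-anti-IP1 and d2-IP1 after a 10 min room-temperature lysis.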
15-hLO-2 inh: blocks human 15-lipoxygenase 2 activity; O15296; purified 15hLO-2, xylenol orange hydroperoxide absorbance; Potency, µM (titrated, usually from 57.1 µM), for the others: at the top dose activity change, negative = inhibition, usual class: inhibitors; actives 0.56% (n = 110,000); also: potency is read from the fitted curve at half-maximal effect; nearly all actives have a fitted effect of over 60% in size
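Purified human 15hLO-2 (50 nM) preincubated 15 min with compound, then 45 uM arachidonic acid for 90 min at RT in 25 mM Hepes pH 7.5, 0.01% Triton X-100. Hydroperoxide detected by Fe-xylenol orange; 573/405 nm absorbance ratio.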
Starred values were filed as active, the others as inactive; [ ] = another dose, or the depositor's remark. A selection: hits, their analogues and other compounds. The true share with any hit is near 5.3%. Unless noted, calls follow the shape of the dose curve; as a rule, active = well fitted curve in the direction sought with a large enough effect; inconclusive = small, poorly fitted or top-dose-only effect, or another doubt; inactive = no such curve, though single readings can be large; an effect the other way counts as inactive or inconclusive. Unless noted, % is scaled to controls: 0 for no effect and ±100 for the full control effect.

How did CC(C)OC(=O)c1cccc(-c2ccc(C=O)o2)c1 do in these assays?
12-hLO inh: -3%; HPGD block: -24%; IMPase Li cell: -16%; PNC inhibitor: -108*

Results for N#CC1=C2SCN(Cc3ccco3)CN2C(=O)CC1c1ccccc1F (stereo not drawn) ?
12-hLO inh: -1%; HPGD block: 18µM*; IMPase Li cell: 6%[38.3 µM]; PNC inhibitor: 24; IMPase cell inh: 0; 15-hLO-2 inh: inconclusive

How did N#CC1=C(N)NC(SCC(=O)Nc2ccccc2)=C(C#N)C12CCCC2 do in these assays?
12-hLO inh: -14%; HPGD block: 18µM*; IMPase Li cell: -17%[38.3 µM]; PNC inhibitor: -7; IMPase cell inh: 1; 15-hLO-2 inh: -10%

Results for CCCCS/C(N)=N/N=C/c1cc(C)ccc1O ?
12-hLO inh: -21%; HPGD block: -13%; IMPase Li cell: 20%[38.3 µM]; PNC inhibitor: -106*; IMPase cell inh: 5; 15-hLO-2 inh: 13%

Results for Cc1nnc(SCC(=O)N2CCN(C(=O)c3ccco3)CC2)n1-c1ccccc1 ?
IMPase Li cell: 0%

Results for Cc1ccccc1C(=O)N1CCC(C(=O)N2CCN(S(=O)(=O)c3ccccc3F)CC2)CC1 ?
IMPase Li cell: 0%

Results for COc1ccc(OCc2nnnn2-c2ccccc2)cc1 ?
12-hLO inh: 3%; HPGD block: -8%; IMPase Li cell: 11%[38.3 µM]; PNC inhibitor: -93*; IMPase cell inh: 7[1.84 µM]; 15-hLO-2 inh: -11%[11.4 µM]

What do the screens show for `Cc1nn(C(=O)c2cccnc2)c(C)c1Sc1ccc(Br)cc1`?
12-hLO inh: -2%; HPGD block: 14µM*; IMPase Li cell: 21%[38.3 µM]; PNC inhibitor: -9; IMPase cell inh: 8; 15-hLO-2 inh: 9%

What do the screens show for `O=c1cc(-c2ccccc2O)oc2c(O)c(O)ccc12`?
12-hLO inh: -7%; HPGD block: 10µM*; IMPase Li cell: 8%; IMPase cell inh: 12; 15-hLO-2 inh: -24%

Results for O=c1c2c(-c3cccs3)csc2[nH]c(=S)n1-c1ccccc1 ?
12-hLO inh: -8%; HPGD block: 28µM*; IMPase Li cell: 10µM*; PNC inhibitor: inconclusive; IMPase cell inh: inconclusive; 15-hLO-2 inh: inconclusive

How did O=C(NC(Cc1c[nH]c2ccccc12)C(=O)Nc1ccc(OC(F)(F)F)cc1)c1cccs1 (stereo not drawn) do in these assays?
12-hLO inh: 0%; HPGD block: -4%; IMPase Li cell: 3%; PNC inhibitor: -113*

How did CCN(CC)CC(=O)n1c2c(c3ccccc31)CCCC2 do in these assays?
12-hLO inh: -7%; HPGD block: -10%; IMPase Li cell: -10%[38.3 µM]; PNC inhibitor: -100*; IMPase cell inh: 2; 15-hLO-2 inh: 26%

Results for O=C(Nc1ccc(C(F)(F)F)cc1)c1cc(S(=O)(=O)NCC2COc3ccccc3O2)ccc1F (stereo not drawn) ?
12-hLO inh: -2%; HPGD block: -18%; IMPase Li cell: 5%; PNC inhibitor: inconclusive; IMPase cell inh: -5

What do the screens show for `COc1ccc(NC(=O)c2cc(-c3cc(C)ccc3O)n[nH]2)cc1Cl`?
12-hLO inh: -7%; HPGD block: 3.2µM*; IMPase Li cell: -2%[38.3 µM]; PNC inhibitor: -25; IMPase cell inh: -2; 15-hLO-2 inh: -17%

What do the screens show for `O=C(c1csc2ccccc12)N1CCN(c2ccccn2)CC1`?
12-hLO inh: -4%; HPGD block: -14%; IMPase Li cell: 4%[38.3 µM]; PNC inhibitor: inconclusive; IMPase cell inh: 8; 15-hLO-2 inh: -3%

What do the screens show for `Cc1cc(=O)[nH]c2cc3oc4ccccc4c3cc12`?
12-hLO inh: 1%[11.4 µM]; HPGD block: -21%; IMPase Li cell: -2%; 15-hLO-2 inh: -3%[11.4 µM]

Results for COc1cc(OC)c(NC(=O)CCc2ccccc2)cc1Cl ?
12-hLO inh: 4%; HPGD block: 16µM*; IMPase Li cell: 3%[38.3 µM]; PNC inhibitor: -30; IMPase cell inh: 1; 15-hLO-2 inh: 4%

How did COc1ccccc1-c1cc(C(F)(F)F)nc(S(=O)(=O)CCCC(=O)O)n1 do in these assays?
12-hLO inh: -2%; HPGD block: inconclusive; IMPase Li cell: 32%[38.3 µM]; PNC inhibitor: 52; IMPase cell inh: -5; 15-hLO-2 inh: -2%

How did CCC1(C)N(O)C(C)(C)C(c2ccc(F)cc2)=[N+]1[O-] (stereo not drawn) do in these assays?
12-hLO inh: -5%; HPGD block: -7%; IMPase Li cell: -2%; PNC inhibitor: -100*; IMPase cell inh: -7

Results for Cc1cc(C)n(CCOc2ccc(Cl)cc2Cl)n1 ?
12-hLO inh: -1%; HPGD block: 32µM*; IMPase Li cell: 11%[38.3 µM]; PNC inhibitor: inconclusive; IMPase cell inh: -7; 15-hLO-2 inh: 2%

Results for O=C(CCSc1ccc(Cl)cc1)c1cccs1 ?
12-hLO inh: -4%; HPGD block: 20µM*; IMPase Li cell: 15%; PNC inhibitor: inconclusive; IMPase cell inh: 12; 15-hLO-2 inh: -3%

Results for O=C(CSc1oc(-c2ccc(F)cc2)nc1S(=O)(=O)c1ccccc1)NCC1CCCO1 (stereo not drawn) ?
12-hLO inh: -5%; HPGD block: -25%; IMPase Li cell: 9%; PNC inhibitor: -119*; IMPase cell inh: 2

How did COc1ccc(OCc2nn3c(-c4cccc(OC)c4)nnc3s2)cc1 do in these assays?
12-hLO inh: -2%; HPGD block: inconclusive; IMPase Li cell: 12%[38.3 µM]; PNC inhibitor: -9; IMPase cell inh: -11; 15-hLO-2 inh: 15%

What do the screens show for `BrC/C=C/CBr`?
12-hLO inh: 1%; HPGD block: -2%; IMPase Li cell: 11%; 15-hLO-2 inh: -12%

How did CCc1nn2cc(C(=O)c3ccccc3O)cnc2c1-c1ccc(F)cc1 do in these assays?
12-hLO inh: -3%; HPGD block: 16µM*; IMPase Li cell: 12%; PNC inhibitor: 63; IMPase cell inh: 2

Results for CC1C(=O)N(C)C(=O)c2nc[nH]c21 (stereo not drawn) ?
HPGD block: -8%; IMPase Li cell: 8%

What do the screens show for `OC(CON=C1c2ccccc2-c2ccccc21)CN1CCNCC1` (stereo not drawn)?
IMPase Li cell: -2%

How did O=C1NC(=S)S/C1=C1\Sc2ccccc2N1CCCS(=O)(=O)O do in these assays?
12-hLO inh: inconclusive; HPGD block: 25µM*; IMPase Li cell: 35%[38.3 µM]; PNC inhibitor: -6; IMPase cell inh: inconclusive; 15-hLO-2 inh: inconclusive

Screens from PubChem BioAssay.
